According to PubChem BioAssay AID1159580 (chemical genetic matrix, 2015):
The whole screen tested about 5,500 compounds, of which about 2,000 (36%) were called active. Not shown: some 18% with an inconclusive outcome. No stated cut-off is given here; in the data, active means normalized growth mostly below about 0.91 (no sharp cut-off); inconclusive means no clear call, values can overlap the other calls; inactive means mostly above about 0.92. Some of the results follow.

Assay: chemical genetic growth profiling, strain panel (AID 1159580);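 further: tested at 20 µM; growth read once vehicle control cultures reached saturation at 30 °C; 1 = growth at the plate median or of vehicle wells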
Details: growth OD
[1] = S. cerevisiae deletion strains, locus YHR030C, strain SLT2, stronger effect = lower value
[2] = S. cerevisiae deletion strains, locus YJL187C, strain SWE1, stronger effect = lower value
[3] = S. cerevisiae deletion strains, locus YAL013W, strain DEP1, stronger effect = lower value
[4] = S. cerevisiae deletion strains, locus YDR150W, strain NUM1, stronger effect = lower value
[5] = S. cerevisiae deletion strains, locus YMR307W, strain GAS1, stronger effect = lower value
[6] = S. cerevisiae deletion strains, locus YNL153C, strain GIM3, stronger effect = lower value
[7] = S. cerevisiae deletion strains, locus YNL322C, strain KRE1, stronger effect = lower value
[8] = S. cerevisiae deletion strains, locus YPL055C, strain LGE1, stronger effect = lower value

Measured: normalized growth

CNS(=O)(=O)c1ccc(NC(=O)c2ccccc2C(=O)O)cc1
inactive: S. cerevisiae deletion strains, locus YAL021C, strain ccr4, stronger effect = lower value 1 | S. cerevisiae deletion strains, locus YAL026C, strain drs2, stronger effect = lower value 1 | S. cerevisiae deletion strains, locus YAL030W, strain snc1, stronger effect = lower value 1 | S. cerevisiae deletion strains, locus YBL061C, strain skt5, stronger effect = lower value 0.993 | S. cerevisiae deletion strains, locus YBR009C, strain hhf1, stronger effect = lower value 0.998 | S. cerevisiae deletion strains, locus YBR023C, strain chs3, stronger effect = lower value 1 | S. cerevisiae deletion strains, locus YBR171W, strain sec66, stronger effect = lower value 0.996 | S. cerevisiae deletion strains, locus YBR231C, strain swc5, stronger effect = lower value 0.991 | S. cerevisiae deletion strains, locus YBR279W, strain paf1, stronger effect = lower value 1 | S. cerevisiae deletion strains, locus YCL011C, strain gbp2, stronger effect = lower value 0.993 | S. cerevisiae deletion strains, locus YCL016C, strain dcc1, stronger effect = lower value 1 | S. cerevisiae deletion strains, locus YCL061C, strain MRC1, stronger effect = lower value 1 | S. cerevisiae deletion strains, locus YCL069W, strain vba3, stronger effect = lower value 1 | S. cerevisiae deletion strains, locus YCR088W, strain abp1, stronger effect = lower value 0.999 | S. cerevisiae deletion strains, locus YDL005C, strain med2, stronger effect = lower value 1 | S. cerevisiae deletion strains, locus YDL040C, strain nat1, stronger effect = lower value 1 | S. cerevisiae deletion strains, locus YDR001C, strain nth1, stronger effect = lower value 0.996 | S. cerevisiae deletion strains, locus YDR069C, strain doa4, stronger effect = lower value 0.995 | S. cerevisiae deletion strains, locus YDR137W, strain rgp1, stronger effect = lower value 1.01 | S. cerevisiae deletion strains, locus YDR159W, strain sac3, stronger effect = lower value 0.982 | S. cerevisiae deletion strains, locus YDR195W, strain ref2 0.977 | S. cerevisiae deletion strains, locus YDR297W, strain sur2, stronger effect = lower value 0.995 | S. cerevisiae deletion strains, locus YDR334W, strain swr1, stronger effect = lower value 1 | S. cerevisiae deletion strains, locus YDR335W, strain msn5, stronger effect = lower value 1 | S. cerevisiae deletion strains, locus YDR392W, strain spt3, stronger effect = lower value 0.968 | S. cerevisiae deletion strains, locus YEL003W, strain gim4, stronger effect = lower value 0.994 | S. cerevisiae deletion strains, locus YEL037C, strain rad23, stronger effect = lower value 1.01 | S. cerevisiae deletion strains, locus YEL061C, strain CIN8 (second series), stronger effect = lower value 0.999 | S. cerevisiae deletion strains, locus YER015W, strain faa2, stronger effect = lower value 0.989 | S. cerevisiae deletion strains, locus YER016W, strain bim1, stronger effect = lower value 1.01 | S. cerevisiae deletion strains, locus YER111C, strain swi4, stronger effect = lower value 1 | S. cerevisiae deletion strains, locus YER155C, strain BEM2 (second series), stronger effect = lower value 1 | S. cerevisiae deletion strains, locus YFR010W, strain ubp6, stronger effect = lower value 1.01 | S. cerevisiae deletion strains, locus YGL167C, strain pmr1, stronger effect = lower value 0.993 | S. cerevisiae deletion strains, locus YGL173C, strain kem1, stronger effect = lower value 0.997 | S. cerevisiae deletion strains, locus YGL227W, strain vid30, stronger effect = lower value 0.998 | S. cerevisiae deletion strains, locus YGL240W, strain doc1, stronger effect = lower value 0.988 | S. cerevisiae deletion strains, locus YGL253W, strain hxk2, stronger effect = lower value 0.998 | S. cerevisiae deletion strains, locus YHR013C, strain ard1, stronger effect = lower value 0.997 | S. cerevisiae deletion strains, locus YHR027C, strain rpn1, stronger effect = lower value 0.992 | [1] 0.995 | S. cerevisiae deletion strains, locus YHR079C, strain IRE1, stronger effect = lower value 0.992 | S. cerevisiae deletion strains, locus YHR142W, strain chs7, stronger effect = lower value 1.02 | S. cerevisiae deletion strains, locus YJL092W, strain hpr5, stronger effect = lower value 0.995 | S. cerevisiae deletion strains, locus YJL095W, strain BCK1 (second series), stronger effect = lower value 0.99 | S. cerevisiae deletion strains, locus YJL095W, strain BCK1, stronger effect = lower value 0.981 | S. cerevisiae deletion strains, locus YJL115W, strain asf1, stronger effect = lower value 0.995 | S. cerevisiae deletion strains, locus YJL129C, strain trk1, stronger effect = lower value 1.02 | S. cerevisiae deletion strains, locus YJL154C, strain vps35, stronger effect = lower value 0.997 | S. cerevisiae deletion strains, locus YJL164C, strain tpk1, stronger effect = lower value 1.01 | S. cerevisiae deletion strains, locus YJL166W, strain qcr8, stronger effect = lower value 0.998 | [2] 0.99 | S. cerevisiae deletion strains, locus YJR066W, strain TOR1, stronger effect = lower value 0.931 | S. cerevisiae deletion strains, locus YKL160W, strain elf1, stronger effect = lower value 1.01 | S. cerevisiae deletion strains, locus YKR026C, strain gcn3, stronger effect = lower value 0.979 | S. cerevisiae deletion strains, locus YKR091W, strain srl3, stronger effect = lower value 0.994 | S. cerevisiae deletion strains, locus YLL001W, strain dnm1, stronger effect = lower value 1.01 | S. cerevisiae deletion strains, locus YLL026W, stronger effect = lower value 0.995 | S. cerevisiae deletion strains, locus YLL041C, strain sdh2, stronger effect = lower value 1 | S. cerevisiae deletion strains, locus YLR027C, strain aat2, stronger effect = lower value 1 | S. cerevisiae deletion strains, locus YLR113W, strain HOG1, stronger effect = lower value 0.969 | S. cerevisiae deletion strains, locus YLR221C, strain rsa3, stronger effect = lower value 1 | S. cerevisiae deletion strains, locus YLR258W, strain gsy2, stronger effect = lower value 0.998 | S. cerevisiae deletion strains, locus YLR262C, strain YPT6 (second series), stronger effect = lower value 0.992 | S. cerevisiae deletion strains, locus YLR320W, strain mms22, stronger effect = lower value 1 | S. cerevisiae deletion strains, locus YLR342W, strain FKS1, stronger effect = lower value 0.994 | S. cerevisiae deletion strains, locus YLR357W, strain rsc2, stronger effect = lower value 0.994 | S. cerevisiae deletion strains, locus YLR370C, strain arc18, stronger effect = lower value 0.995 | S. cerevisiae deletion strains, locus YLR384C, strain iki3, stronger effect = lower value 0.992 | S. cerevisiae deletion strains, locus YML120C, strain ndi1, stronger effect = lower value 0.992 | S. cerevisiae deletion strains, locus YMR058W, strain fet3, stronger effect = lower value 0.998 | S. cerevisiae deletion strains, locus YMR125W, strain sto1, stronger effect = lower value 0.994 | S. cerevisiae deletion strains, locus YMR129W, stronger effect = lower value 1.01 | S. cerevisiae deletion strains, locus YMR205C, strain PFK2, stronger effect = lower value 0.967 | S. cerevisiae deletion strains, locus YMR231W, strain pep5, stronger effect = lower value 0.998 | S. cerevisiae deletion strains, locus YNL071W, strain lat1, stronger effect = lower value 1.01 | S. cerevisiae deletion strains, locus YNL183C, strain NPR1, stronger effect = lower value 0.933 | S. cerevisiae deletion strains, locus YNL209W, strain ssb2, stronger effect = lower value 0.997 | S. cerevisiae deletion strains, locus YNL248C, strain rpa49, stronger effect = lower value 0.998 | S. cerevisiae deletion strains, locus YNL322C, strain KRE1 (second series), stronger effect = lower value 0.998 | S. cerevisiae deletion strains, locus YNR049C, strain mso1, stronger effect = lower value 1 | S. cerevisiae deletion strains, locus YOR001W, strain rrp6, stronger effect = lower value 1 | S. cerevisiae deletion strains, locus YOR070C, strain gyp1, stronger effect = lower value 0.999 | S. cerevisiae deletion strains, locus YOR080W, strain dia2, stronger effect = lower value 0.994 | S. cerevisiae deletion strains, locus YOR083W, strain WHI5, stronger effect = lower value 0.997 | S. cerevisiae deletion strains, locus YOR106W, strain vam3, stronger effect = lower value 1.01 | S. cerevisiae deletion strains, locus YOR231W, strain MKK1, stronger effect = lower value 0.991 | S. cerevisiae deletion strains, locus YOR265W, strain rbl2, stronger effect = lower value 1.01 | S. cerevisiae deletion strains, locus YOR270C, strain vph1, stronger effect = lower value 1.03 | S. cerevisiae deletion strains, locus YOR290C, strain snf2, stronger effect = lower value 0.995 | S. cerevisiae deletion strains, locus YPL051W, strain arl3, stronger effect = lower value 1.02 | S. cerevisiae deletion strains, locus YPL078C, strain atp4, stronger effect = lower value 1.02 | S. cerevisiae deletion strains, locus YPL106C, strain sse1, stronger effect = lower value 0.984 | S. cerevisiae deletion strains, locus YPL240C, strain hsp82, stronger effect = lower value 0.992 | S. cerevisiae deletion strains, locus YPL256C, strain CLN2, stronger effect = lower value 0.987

CN(C(=O)Nc1ccccc1)n1cnc2ccccc2c1=O
inactive: [3] 0.999 | S. cerevisiae deletion strains, locus YBR229C, strain ROT2, stronger effect = lower value 1.03 | S. cerevisiae deletion strains, locus YDL101C, strain DUN1, stronger effect = lower value 1 | S. cerevisiae deletion strains, locus YDL134C, strain PPH21, stronger effect = lower value 1.03 | [4] 0.917 | S. cerevisiae deletion strains, locus YEL061C, strain CIN8, stronger effect = lower value 1.02 | S. cerevisiae deletion strains, locus YGR078C, strain PAC10, stronger effect = lower value 1.01 | [1] 1.01 | S. cerevisiae deletion strains, locus YHR087W, strain rtc3, stronger effect = lower value 0.994 | [2] 1.01 | S. cerevisiae deletion strains, locus YJR043C, strain POL32, stronger effect = lower value 0.998 | S. cerevisiae deletion strains, locus YJR075W, strain HOC1, stronger effect = lower value 1.04 | S. cerevisiae deletion strains, locus YKL190W, strain CNB1, stronger effect = lower value 1.01 | S. cerevisiae deletion strains, locus YLR039C, strain RIC1, stronger effect = lower value 1 | S. cerevisiae deletion strains, locus YLR058C, strain SHM2 (second series), stronger effect = lower value 1.02 | S. cerevisiae deletion strains, locus YLR085C, strain ARP6, stronger effect = lower value 1.04 | S. cerevisiae deletion strains, locus YLR262C, strain YPT6, stronger effect = lower value 1.01 | S. cerevisiae deletion strains, locus YML094W, strain GIM5, stronger effect = lower value 1.03 | S. cerevisiae deletion strains, locus YMR219W, strain ESC1, stronger effect = lower value 1.01 | S. cerevisiae deletion strains, locus YMR263W, strain SAP30, stronger effect = lower value 0.994 | [5] 0.98 | [6] 1.01 | S. cerevisiae deletion strains, locus YNL298W, strain CLA4 (second series), stronger effect = lower value 1 | [7] 1.01 | S. cerevisiae deletion strains, locus YNR030W, strain Alg12, stronger effect = lower value 1.01 | [8] 1.05 | S. cerevisiae deletion strains, locus YPL241C, strain CIN2, stronger effect = lower value 1.02 | S. cerevisiae deletion strains, locus YPR135W, strain CTF4, stronger effect = lower value 1 | S. cerevisiae strains, strain wild type, stronger effect = lower value 1.01

CCCCCCC(C)(C)c1ccc([C@@H]2C[C@H](O)CC[C@H]2CCCO)c(O)c1
active: [6] 0.716
inactive: [3] 1.01 | S. cerevisiae deletion strains, locus YAL040C, strain CLN3, stronger effect = lower value 0.993 | [4] 0.986 | S. cerevisiae deletion strains, locus YDR363W, strain ESC2, stronger effect = lower value 1.02 | S. cerevisiae deletion strains, locus YER002W, strain NOP16, stronger effect = lower value 0.977 | [5] 1.01 | S. cerevisiae deletion strains, locus YNL175C, strain NOP13, stronger effect = lower value 0.915 | S. cerevisiae deletion strains, locus YNL197C, strain WHI3, stronger effect = lower value 0.944 | S. cerevisiae deletion strains, locus YNL224C, strain SQS1, stronger effect = lower value 0.922 | [7] 1.01 | S. cerevisiae deletion strains, locus YOR083W, strain WHI5 (second series), stronger effect = lower value 0.897 | [8] 0.998
